Drawing on PubChem BioAssay (EPA / NIEHS), this text covers outcome and AC50 for 11 compounds.

“And” between values parts separate entries of the source, which are not always exact repeats. Equal values may be shown once. The source holds several records for some structures; these can differ, active in one and inactive in another. The source made the active and inactive calls. How the source made its calls: active means hit-call score of the fitted dose curve at least 0.9, where 1 is the maximum; inactive means score below 0.9.

Holding throughout (details): mRNA level, 48 h; actives raise or lower the signal
Read-out in experiment [1]: BCL2L11 (gene 10018)
The experiment in a line: LTEA_HepaRG_BCL2L11: Life Technologies and Expression Analysis (LTEA) Assay for Bcl-2 (BCL2L11) gene using HepaRG (AID 2283473). A digest of the protocol: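 Cells were plated, cultured 48 h, switched to serum-free induction medium, then dosed in duplicate for 48 h at eight half-log concentrations up to 100 uM. Lysates underwent RNA isolation and TaqMan qRT-PCR; gain or loss versus DMSO was fitted.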

Read-out in experiment [2]: Apolipoprotein A-V (APOA5) gene, APOA5 (gene 116519)
The experiment in a line: LTEA_HepaRG_APOA5: Life Technologies and Expression Analysis (LTEA) Assay for Apolipoprotein A-V (APOA5) gene using HepaRG (AID 2283474). A digest of the protocol: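 Human liver HepaRG cells are treated 48 h with test chemicals (100 uM top, half-log dilutions, 0.5% DMSO). APOA5 mRNA induction or loss is measured by qRT-PCR relative to vehicle.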

Read-out in experiment [3]: Bcl-2 (BID) gene, BID (gene 637)
The experiment in a line: LTEA_HepaRG_BID: Life Technologies and Expression Analysis (LTEA) Assay for Bcl-2 (BID) gene using HepaRG (AID 2283476). A digest of the protocol:
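Assay used HepaRG hepatic cells treated 48 h in serum-free medium with half-log dilutions from 100 uM. Endpoint: BID mRNA, qRT-PCR, normalized to ACTB/GAPDH/POLR2A.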

Read-out in experiment [4]: Caspase-3 (Homo sapiens) (UniProt P42574)
The experiment in a line: LTEA_HepaRG_CASP3: Life Technologies and Expression Analysis (LTEA) Assay for cysteine-aspartic acid protease (CASP3) using HepaRG (AID 2283477). A digest of the protocol:
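In HepaRG liver cells dosed for 48 h at up to 100 uM (eight-point, duplicate), CASP3 expression changes are scored by qRT-PCR. Activity is fitted in both directions with 0.5% DMSO as baseline.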

Read-out in experiment [5]: Cytochrome P450 (CYP24A1), CYP24A1 (gene 1591)
The experiment in a line: LTEA_HepaRG_CYP24A1: Life Technologies and Expression Analysis (LTEA) Assay for Cytochrome P450 (CYP24A1) using HepaRG (AID 2283478). A digest of the protocol:
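Human liver HepaRG cultures receive each chemical for 48 h across an eight-point half-log series topping at 100 uM in 0.5% DMSO. Induction or suppression of CYP24A1 mRNA is scored relative to vehicle after housekeeping-gene normalization.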

Read-out in experiment [6]: Cytochrome P450 (CYP1A2), CYP1A2 (gene 1544)
Description: LTEA_HepaRG_CYP1A2: Life Technologies and Expression Analysis (LTEA) Assay for Cytochrome P450 (CYP1A2) using HepaRG (AID 2283479).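 On AC50: TaqMan qRT-PCR transcript level normalized to ACTB GAPDH and POLR2A.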 An outline of the steps:
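Assesses CYP1A2 mRNA in human HepaRG liver cells after 48 h chemical exposure at up to 100 uM. Values come from qRT-PCR with bidirectional curve fitting relative to DMSO.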

Read-out in experiment [7]: cysteine-aspartic acid protease (CASP8), CASP8 (gene 841)
Description: LTEA_HepaRG_CASP8: Life Technologies and Expression Analysis (LTEA) Assay for cysteine-aspartic acid protease (CASP8) using HepaRG (AID 2283480). A digest of the protocol: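 qRT-PCR readout of CASP8 mRNA, normalized to three housekeeping genes, after 48 h chemical exposure of HepaRG cells; 8-point half-log series, top 100 uM, 0.5% DMSO vehicle. Bidirectional curve fitting against DMSO baseline.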

Read-out in experiment [8]: Cytochrome P450 (CYP2B6), CYP2B6 (gene 1555)
The experiment in a line: LTEA_HepaRG_CYP2B6: Life Technologies and Expression Analysis (LTEA) Assay for Cytochrome P450 (CYP2B6) using HepaRG (AID 2283481). A digest of the protocol: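 Using 48 h treatment of HepaRG cells in serum-free induction medium, concentrations spanned half-log steps from 100 uM in 0.5% DMSO vehicle. CYP2B6 mRNA induction or loss is scored by qRT-PCR against DMSO.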

Read-out in experiment [9]: Apoptosis regulator Bcl-2 (Homo sapiens) (UniProt P10415)
Description: LTEA_HepaRG_BCL2: Life Technologies and Expression Analysis (LTEA) Assay for Bcl-2 gene using HepaRG (AID 2283475).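 Further: BCL2 transcript by TaqMan qRT-PCR normalised to ACTB GAPDH and POLR2A.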 An outline of the steps: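 Each chemical was tested in duplicate on HepaRG cultures held in serum-free induction medium for 48 h, highest concentration 100 uM with half-log dilutions. Transcript levels came from multiplexed qRT-PCR, normalised to housekeeping genes; activity was scored in either direction relative to DMSO.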

Read-out in experiment [10]: Alpha-fetoprotein (AFP) gene, AFP (gene 174)
The experiment in a line: LTEA_HepaRG_AFP: Life Technologies and Expression Analysis (LTEA) Assay for Alpha-fetoprotein (AFP) gene using HepaRG (AID 2283472). An outline of the steps:
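Measures AFP mRNA change in HepaRG after 48 h chemical exposure (8 half-log concentrations, highest 100 uM, 0.5% DMSO). Fold change relative to DMSO, fitted in both directions.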

Sequence of Caspase-3 (Homo sapiens) (P42574 whole entry, looked up): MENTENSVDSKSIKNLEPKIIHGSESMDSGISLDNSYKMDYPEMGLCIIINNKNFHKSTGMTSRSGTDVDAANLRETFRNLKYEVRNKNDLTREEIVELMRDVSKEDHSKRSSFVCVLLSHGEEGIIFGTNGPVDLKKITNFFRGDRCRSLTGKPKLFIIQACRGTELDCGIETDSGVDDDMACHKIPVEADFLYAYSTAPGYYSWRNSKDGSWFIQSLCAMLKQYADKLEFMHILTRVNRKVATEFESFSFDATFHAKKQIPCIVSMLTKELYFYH
Sequence of Apoptosis regulator Bcl-2 (Homo sapiens) (P10415 whole entry, looked up): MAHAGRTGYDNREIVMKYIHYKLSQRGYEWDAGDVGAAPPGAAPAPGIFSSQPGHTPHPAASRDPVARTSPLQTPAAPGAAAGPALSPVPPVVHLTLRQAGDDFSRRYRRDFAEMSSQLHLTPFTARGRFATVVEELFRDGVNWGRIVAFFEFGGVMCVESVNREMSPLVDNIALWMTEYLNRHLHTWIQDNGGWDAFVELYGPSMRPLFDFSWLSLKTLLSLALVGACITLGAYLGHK

For the compound `O=S(=O)(O)C(F)(F)C(F)(F)C(F)(F)C(F)(F)C(F)(F)C(F)(F)C(F)(F)C(F)(F)F`, the compound was classed as inactive in experiment [1], in [2], in [3], in experiment [4], in experiment [5] and in [7]. Further, the AC50 (commonly the concentration giving half of the maximal activity seen) in experiment [2] was 34.1 µM (active); in [4], 22.1 µM (active); in experiment [5] it was 0.00316 µM (active); in experiment [6] it was 84.5 µM (active) and 10.3 µM (active) and 48 µM (active); in [7] it was 34.5 µM (active); in [8], 88.9 µM (active) [middle of 4 runs].

In the case of `COP(=S)(OC)Oc1ccc([N+](=O)[O-])cc1`, the result in experiment [1], in experiment [2], in experiment [9], in [3], in experiment [4] and in [5] was inactive. In addition, the compound was called inactive in experiment [7]. Further, the AC50 in experiment [6] is 32.8 µM (active); in experiment [8] it was 15.7 µM (active).

For `O=[N+]([O-])c1c(Cl)c(Cl)c(Cl)c(Cl)c1Cl`, the compound was classed as inactive in [10], in [1], in experiment [2], in [3], in experiment [4] and in experiment [5]. Also, the call in experiment [7] was inactive. The AC50 is 36.7 µM (active) in experiment [6] and 5.88 µM (active) in [8].

Consider `CN1CSC(=S)N(C)C1`, for which the compound was classed as inactive in [10], in experiment [1], in experiment [2], in experiment [3], in [4] and in experiment [5]. Besides, the outcome in experiment [7] and in [8] was inactive. The AC50 in [6] is 34.7 µM (active).

As to `O=[N+]([O-])/N=C1\NCCN1Cc1ccc(Cl)nc1`, the AC50 is 23.3 µM (active) in [1], 26.7 µM (active) in experiment [4], 23.6 µM (active) in experiment [6] and 13.2 µM (active) in experiment [8]. Also, the outcome in experiment [2], in [3], in experiment [5] and in [7] was inactive.

Turning to `COP(=S)(OC)Oc1ccc(SC)c(C)c1`, the call in experiment [1], in experiment [2], in [3], in experiment [4], in [5] and in [7] was inactive. Besides, the AC50 was 35 µM (active) in experiment [6] and 7.23 µM (active) in experiment [8].

For `CC(C)N(C(=O)COc1nnc(C(F)(F)F)s1)c1ccc(F)cc1`, the result in experiment [1], in experiment [9], in [3], in experiment [4], in [5] and in [6] was inactive. For the same compound, the compound was called inactive in [7] and in [8]. Moreover, the AC50 in [2] was 78.4 µM (active).

As for `CNC(=O)Oc1ccccc1OC(C)C`, the call in experiment [10], in experiment [1], in [2], in experiment [3], in experiment [4] and in [5] was inactive. The call in [6] and in experiment [7] was inactive. Moreover, the half-maximal activity concentration (AC50) in experiment [8] was 3.17 µM (active).

As to `N#Cc1c(Cl)c(Cl)c(Cl)c(C#N)c1Cl`, the call in experiment [10], in [1], in experiment [2], in experiment [3], in experiment [4] and in [5] was inactive. Further, the call in [7] and in experiment [8] was inactive. Besides, the AC50 in experiment [6] is 13.7 µM (active).

Consider `OCCOc1ccccc1`, for which the call in experiment [1], in experiment [2], in experiment [3], in experiment [4], in [5] and in experiment [6] was inactive. Besides, the compound was called inactive in [7]. Also, in experiment [8], the AC50 was 50 µM (active).

Turning to `Oc1cc(Cl)ccc1Oc1ccc(Cl)cc1Cl`, the AC50 in experiment [1] is 51 µM (active); in experiment [2], 51 µM (active) and 81.5 µM (active); in experiment [3], 10.1 µM (active); in experiment [8], 17 µM (active) and 51 µM (active). The call in [1], in experiment [2], in experiment [3], in experiment [4], in experiment [5] and in [6] was inactive. Besides, the compound was called inactive in [7] and in [8].
